Results on twelve sequences are retold here after paper doi:10.1101/2024.03.05.583629.

Chain of pT7_6His-AlfaTag-HOXD13 (P35453 263-343): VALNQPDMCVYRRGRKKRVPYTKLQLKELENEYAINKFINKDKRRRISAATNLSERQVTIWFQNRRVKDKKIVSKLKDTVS

This test concerns the target pT7_6His-AlfaTag-HOXD13 (human, UniProt P35453 263-343). The test can be described thus: PADIT-seq. Particulars: dsDNA, one strand shown.
“CTCGAGGATATCAAGATCTGGCCTCGGCCGCTTACGCGGAACCTCTAGCTAGCCGACTCACTATAGGGATAATCGCCCTGAGCAAAGACC”: the binding signal is -0.713 ± 0.125 log2FC.

“CTCGAGGATATCAAGATCTGGCCTCGGCATTTTAAGCGGAACCTCTAGCTAGCCGACTCACTATAGGGATAATCGCCCTGAGCAAAGACC”: the binding signal stood at 0.548 ± 0.1 log2FC. Sequence “CTCGAGGATATCAAGATCTGGCCTCGGCCTTTTACTCGGAACCTCTAGCTAGCCGACTCACTATAGGGATAATCGCCCTGAGCAAAGACC” came in with a binding signal of 0.504 ± 0.0906 log2FC. In turn, “CTCGAGGATATCAAGATCTGGCCTCGGCCTTTTATGTGGAACCTCTAGCTAGCCGACTCACTATAGGGATAATCGCCCTGAGCAAAGACC” gave a binding signal of 2.69 ± 0.0743 log2FC.

Sequence “CTCGAGGATATCAAGATCTGGCCTCGGCTGGTTAAAAGGAACCTCTAGCTAGCCGACTCACTATAGGGATAATCGCCCTGAGCAAAGACC” registered a binding signal of 1.48 ± 0.0798 log2FC. In turn, “CTCGAGGATATCAAGATCTGGCCTCGGCGTTTTACTTGGAACCTCTAGCTAGCCGACTCACTATAGGGATAATCGCCCTGAGCAAAGACC” had a binding signal of 1.25 ± 0.0875 log2FC. Turning to “CTCGAGGATATCAAGATCTGGCCTCGGCCTTTTAGACGGAACCTCTAGCTAGCCGACTCACTATAGGGATAATCGCCCTGAGCAAAGACC”, the binding signal is -0.199 ± 0.091 log2FC.

In the case of “CTCGAGGATATCAAGATCTGGCCTCGGCGCTGTAAAAGGAACCTCTAGCTAGCCGACTCACTATAGGGATAATCGCCCTGAGCAAAGACC”, the binding signal was 2.11 ± 0.0786 log2FC. For “CTCGAGGATATCAAGATCTGGCCTCGGCCGACTAAAAGGAACCTCTAGCTAGCCGACTCACTATAGGGATAATCGCCCTGAGCAAAGACC”, the binding signal was -0.753 ± 0.121 log2FC. The result for “CTCGAGGATATCAAGATCTGGCCTCGGCATTTTAATTGGAACCTCTAGCTAGCCGACTCACTATAGGGATAATCGCCCTGAGCAAAGACC” reads 2.74 ± 0.0827 log2FC; that for “CTCGAGGATATCAAGATCTGGCCTCGGCGTGATAAAAGGAACCTCTAGCTAGCCGACTCACTATAGGGATAATCGCCCTGAGCAAAGACC”, 1.99 ± 0.0801 log2FC; that for “CTCGAGGATATCAAGATCTGGCCTCGGCACCCTAAAAGGAACCTCTAGCTAGCCGACTCACTATAGGGATAATCGCCCTGAGCAAAGACC”, 0.642 ± 0.0968 log2FC.
